The nature of assay [1]: A549 cell viability effects, profiling panel, calcein-AM fluorescence, 48 h, basal (AID 1162). The note with it: higher = more signal.
Assay [2] can be described thus: adipocyte viability effects, profiling panel, cell-based, 3T3-L1 adipocytes, calcein-AM fluorescence, 48 h, basal (AID 1163). The following applies: 3T3-L1 adipocytes viability, higher = more signal.
The nature of assay [3]: HepG2 cell viability effects, profiling panel, calcein-AM fluorescence, 48 h, basal (AID 1164). The following applies: higher = more signal.
The nature of assay [4]: MM1S cell viability effects, profiling panel, calcein-AM fluorescence, 48 h, basal (AID 1165).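 Note: viability of MM1S multiple myeloma cells under basal unstimulated conditions.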 The note with it: higher = more signal.
Assay [5] is described as follows: basal RPMI8226 viability, no added stimulus, profiling panel, cell-based, calcein-AM fluorescence, 48 h, PK04 Diversity Set (AID 1166).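 Note: cells grown under basal conditions without added stimulus.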 The following applies: RPMI8226 myeloma viability, higher = more signal.
Assay [6] in a line: basal HepG2 mitochondrial membrane potential changes, profiling panel, cell-based, JC-1 fluorescence, 24 h, 100 nL compound (AID 1167). The note with it: higher = more signal.
Assay [7] is described as follows: basal 3T3-L1 adipocyte mitochondrial potential changes, profiling panel, cell-based, JC-1 fluorescence, 3T3-L1 adipocytes, 24 h, 100 nL compound (AID 1168). The note with it: JC-1 mitochondrial fluorescence, higher = more signal, called active from +8 up or from −8 down.
The nature of assay [8]: basal RPMI8226 mitochondrial membrane potential changes, profiling panel, cell-based, JC-1 fluorescence, 24 h, 100 nL compound (AID 1169). The note with it: RPMI8226 myeloma, JC-1 mitochondrial potential fluorescence, higher = more signal.
Assay [9] can be described thus: basal MM1S mitochondrial membrane potential changes, profiling panel, cell-based, JC-1 fluorescence, 24 h, 100 nL compound (AID 1170). The note with it: higher = more signal.
Assay [10] can be described thus: A549 lung cancer cell viability effects, profiling panel, resazurin fluorescence, 24 h, PK04 Diversity Set (AID 1171). The following applies: higher = more signal, called active from +8 up or from −8 down. In general terms: The colour change of resazurin is a common sign of viable cells or microbes.

Calls of active or inactive are those of the source.
Note: test concentration not given here.

For the molecule `C=C(C)c1cc2c(c(CCCCCC)n1)[Si](C(C)C)(C(C)C)OC2`, the z-score in [1] was -0.926; in [2] it was -0.197; in [3], -0.567; in [4] it was 0.134; in [5] it was 0.414; in [6], -0.592. Also, the z-score in assay [7] was -0.617 (inactive); in assay [8] it was 0.56; in [9], -0.369; in [10], 0.867 (inactive).

In the case of `CC(C)(C)OC(=O)CC[C@@]1(C(=O)NCc2ccccc2)N=C(c2ccc(OCCCO)cc2)O[C@@H]1c1ccccc1N=[N+]=[N-]`, the z-score is -0.365 in assay [1]; 1.55 in assay [2]; -0.258 in assay [3]; -1.68 in assay [4]; -1.41 in assay [5]; 0.515 in assay [6]. The z-score was 1.35 (inactive) in assay [7], -1.01 in assay [8], 0.24 in assay [9] and -0.682 (inactive) in assay [10].

`COC(=O)CCCCCCC(=O)Nc1ccc(NC(=O)CCCC[P+](c2ccccc2)(c2ccccc2)c2ccccc2)cc1`: the z-score in assay [1] was -0.0008; in assay [2] it was -0.297; in [3], 0.67; in [4], 0.134; in assay [5], -0.268; in assay [6], 1.58. Besides, the z-score is 1.03 (inactive) in assay [7], -0.176 in assay [8], -1.46 in assay [9] and 1.1 (inactive) in [10].

For the molecule `CCC[C@@H]1C[C@@]1(CCC)[C@@H](NC(=O)OCc1ccccc1)c1ccc(-c2ccccc2)cc1`, the z-score in [1] was -1.15; in assay [2] it was -1.15; in assay [3], 0.0422; in assay [4], -0.625; in [5] it was -1.43; in assay [6], -0.862. The z-score was 0.258 (inactive) in assay [7], -0.325 in [8], -1.19 in assay [9] and 2.39 (inactive) in assay [10].

With `NC(N)=NCCCn1cc(CNC(=O)[C@@H](N)Cc2ccccc2)nn1`, the z-score in assay [1] was -0.531; in assay [2] it was -0.637; in [3], -0.948; in assay [4], -0.0334; in [5] it was -1.23; in assay [6], -0.868. The z-score in assay [7] is -0.283 (inactive); in [8], 0.714; in assay [9], 0.225; in assay [10] it was -0.414 (inactive).

Take `CCCCCCCCCCC(O)C1C=CC2C(=O)N(C)C(=O)C2N1Nc1ccc([N+](=O)[O-])cc1[N+](=O)[O-]` (stereo not given): the z-score was -0.783 in [1]; -0.801 in [2]; -1.2 in assay [3]; -3.69 in assay [4]; -4.05 in assay [5]; 0.693 in assay [6]. Also, the z-score in assay [7] was -1.21 (inactive); in [8] it was -0.935; in assay [9], -1.8; in [10], -0.283 (inactive).

As to `COC(=O)c1ccc([C@H](NC(=O)c2ccco2)[C@]2(C)C[C@H]2C2CCCCC2)cc1`, the z-score in assay [1] is -1.13; in assay [2], -1.2; in [3] it was -2.43; in assay [4], -2.65; in [5], -3.28; in assay [6] it was -2.5. Also, the z-score in assay [7] is -1.02 (inactive); in assay [8], -0.89; in [9], -1.12; in assay [10], -2.55 (inactive).

With `CN1C(=O)C2C=CC(C(O)c3cccc4ccccc34)N(N3CCCCC3)C2C1=O` (stereo not given), the z-score in assay [1] was -0.866; in assay [2], -0.576; in [3] it was -0.776; in assay [4] it was -1.21; in [5] it was -0.493; in assay [6] it was -1.79. Moreover, the z-score was -1.53 (inactive) in assay [7], 0.776 in [8], -0.382 in assay [9] and 0.294 (inactive) in assay [10].

For `CC(C)C[C@@H]1NC(=O)[C@@H]2C[C@H](C(=O)NCCCCN(C)C)[C@H](c3cccc(OCCO)c3)N2C1=O`, the z-score was 0.355 in [1]; 0.507 in assay [2]; -1.2 in assay [3]; 0.26 in assay [4]; 0.54 in [5]; -0.627 in [6]. For the same molecule, the z-score in assay [7] was 0.454 (inactive); in assay [8] it was -0.601; in assay [9], -0.443; in [10], 0.389 (inactive).

Regarding `COc1ccc(CCNC(=O)[C@@H]2c3ccccc3C(=O)N(Cc3cc(C(F)(F)F)cc(C(F)(F)F)c3)[C@H]2c2ccc(CO)cc2)cc1`, the z-score is 1.64 in assay [1]; 1.58 in [2]; 1.17 in assay [3]; -1.4 in assay [4]; -0.35 in assay [5]; 1.61 in [6]. Besides, the z-score in assay [7] was -0.497 (inactive); in [8], -0.0116; in [9], 0.29; in assay [10] it was 0.349 (inactive).

For the molecule `CCCCCCc1nc(C2CC2)cc2c1[Si](C(C)C)(C(C)C)O[C@H]2c1ccccc1`, the z-score in assay [1] was -0.036; in [2] it was -0.177; in assay [3], -0.106; in [4], -0.892; in assay [5], -0.517; in [6], -1.09. For the same molecule, the z-score was -0.731 (inactive) in assay [7], 0.573 in [8], 0.0835 in [9] and 0.254 (inactive) in [10].

`O=C1C[C@@](C(=O)NCCN2CCOCC2)(c2ccc([N+](=O)[O-])cc2)[C@@H](c2ccc(CO)cc2I)N1C1CCCCC1`: the z-score in assay [1] is 0.465; in assay [2] it was 0.267; in assay [3], -0.696; in assay [4], -1.55; in assay [5], -0.764; in assay [6], 2.87. Further, the z-score in [7] was 0.264 (inactive); in [8], -0.444; in [9] it was 0.267; in assay [10], 2.01 (inactive).

Regarding `O=C1c2ccccc2[C@](Cc2ccccc2I)(C(=O)NCC(F)(F)F)[C@H](c2ccc(CO)cc2)N1C1CCCCC1`, the z-score is 1.77 in assay [1]; 0.515 in [2]; 1.02 in [3]; -1.75 in assay [4]; -3.92 in [5]; 1.3 in [6]. The z-score in assay [7] is 0.238 (inactive); in assay [8], -0.434; in [9], 0.23; in assay [10] it was -0.0818 (inactive).

For the molecule `COCCOC(=O)N1C(=O)[C@@]2(c3cc(C#CCCO)ccc31)[C@H](c1ccccc1OCCO)N1[C@H](c3ccccc3)[C@H](c3ccccc3)OC(=O)[C@H]1[C@@H]2C(=O)Nc1nc2ccccc2s1`, the z-score in assay [1] was 0.148; in assay [2], -0.676; in assay [3] it was 0.169; in [4], -1.11; in assay [5] it was -0.813; in [6], -3.28. In addition, the z-score is -0.192 (inactive) in assay [7], -0.417 in assay [8], -0.998 in assay [9] and 0.854 (inactive) in assay [10].

Source of the values: PubChem BioAssay.
